Drawing on PubChem BioAssay AID588827 (Broad Institute, 2011), this text covers outcome for 90 molecules.

In all, about 2,400 compounds went through this assay and about 20 (0.8%) were called active. Inconclusive results (about 19%) are left out.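 Rule for the calls: active = fitted half-maximal concentration for signal decrease at or below twice the top tested dose, in every repeat run; inconclusive = repeat runs disagree, or flat partial inhibition, or poor fit; inactive = all runs flat, wrong-direction or potency beyond limit.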 A selection follows. Results with a measured potency or affinity are listed apart.

The test in a line: GFP reporter loss versus dox-driven RFP – NIH3T3 R4 cells, cherry-pick, set 4, dose response (AID 588827). Conditions: NIH3T3 R4 HSF-1 GFP reporter, heat shock, 48 h; series mostly up to 19.5 µM.
Take `COc1ccc2nnc(-c3ccc(C(F)(F)F)cc3)n2n1`: the call was inactive.

On to `O=C1CCCC/C1=N\Nc1ccc(C2CCCCC2)cc1`, for which the outcome was inactive. As to `COc1ccc(C(=O)C2CCCN(S(=O)(=O)c3ccccc3F)C2)c(C)c1` (stereo not given), the result was inactive. Under `Cc1cc(S(=O)(=O)N2CCN=C2c2ccccc2)c(C)cc1Cl` stands “inactive”. For `COc1cc(/C=N/N=C2/C(=O)Nc3ccccc32)cc(OC)c1O` the value was “inactive”; for `O=C(NCc1ccco1)C(=O)NCC(c1ccco1)N1CCOCC1` (stereo not given), “inactive”; for `CCOC(=O)C1(CCOc2ccccc2)CCN(Cc2cccc(-n3cccn3)c2)CC1`, “inactive”. Under `CC(=O)N/N=C(\C)CC(=O)NC(C)(C)C` stands “inactive”; under `C=CCn1c(C)cc(C(=O)CSc2nnc(NC(C)C)s2)c1C`, “inactive”; under `CCCCN1CNC(=S)N(c2ccc(C(=O)OCC)cc2)C1`, “inactive”.

Turning to `COc1ccc(-c2oc3ccccc3c2C(=O)Oc2ccccc2)cc1`, the result was inactive. Consider `Cc1ccc(-c2nn(-c3ccccc3)cc2CN(C)C(=O)CCC(=O)O)cc1C`, for which the result was inactive.

For the molecule `O=[N+]([O-])c1cccc(-c2nnc(-c3ccccc3)o2)c1`, the call was inactive. For `Cc1ccc(C(=O)N/C(=C/c2ccco2)C(=O)Nc2cccc(C(=O)O)c2)cc1`, the call was inactive. On to `Cc1cccc(OCC(=O)Nc2cccc(C(=O)NCC(C)C)c2)c1`, for which the call was inactive. For `COc1ccc(C2NS(=O)(=O)N=C2N)cc1` (stereo not given) the value was “inactive”. Under `CC(=O)C1C(=O)c2c(cccc2[N+](=O)[O-])C1=Nc1ccc(S(N)(=O)=O)cc1` (stereo not given) stands “inactive”; under `CCOC(=O)N1CCN(S(=O)(=O)c2ccc3c(c2)OCC(=O)N3)CC1`, “inactive”; under `Cc1ccc(-c2cn(-c3ccccc3)c(=S)[nH]2)cc1C`, “inactive”.

As to `O=C(Nc1ccccc1N1CCCCC1)C1CCN(C(=O)c2ccc(Cl)cc2)CC1`, the call was inactive. Turning to `CCOC(=O)c1c(NC(=O)CSc2nnc(-c3c[nH]c4ccccc34)n2C)sc2c1CCCC2`, the call was inactive. Under `O=C(NCCCn1ccnc1)C(=O)NCC1OCCN1S(=O)(=O)c1cc(F)ccc1F` (stereo not given) stands “inactive”; under `O=C(O)CCSc1nnc(-c2ccc3c(c2)OCO3)o1`, “inactive”.

For `Cc1c(C(=O)c2no[n+]([O-])c2C(=O)c2cnn(C)c2C)cnn1C`, the molecule was classed as inactive. Under `O=S(=O)(Nc1cccc(Oc2cnccn2)c1)c1ccc(F)cc1` stands “inactive”. Under `CCOc1cc(/C=N/NC(=O)c2cccc(S(=O)(=O)N3CCOCC3)c2)ccc1OCC(=O)N(C)C` stands “inactive”; under `Cc1ccc(-c2cc3c(N=O)c4ccccc4c-3n[nH]2)cc1`, “inactive”; under `CCCN(CCC)C(=O)CSc1nc2ccsc2c(=O)n1NC(=O)c1ccccc1`, “inactive”. Under `COc1cccc(C(c2sc3nc(C)nn3c2O)N2CCN(C(=O)c3ccco3)CC2)c1` (stereo not given) stands “inactive”. Take `Cn1c(=O)c2ccccc2n(Cc2ccccc2Cl)c1=O`: the molecule was classed as inactive. Take `O=C(CCl)NC(Cc1ccccc1)c1ccccc1` (stereo not given): the molecule was called inactive. For `COC(=O)c1cc(S(=O)(=O)NCCc2ccccc2)c[nH]1` the value was “inactive”.

On to `O=C(CCl)N=c1sccn1Cc1ccc(Cl)cc1Cl`, for which the molecule was called inactive.

Turning to `Cc1ccc(S(=O)(=O)N2CCN(CC(=O)N/N=C\c3ccncc3)CC2)cc1`, the molecule was called inactive. For `O=C(O)c1ccc2nc(-c3ccccc3)sc2c1` the value was “inactive”; for `Cn1c(=O)c2c(SCC(=O)N3CCCc4ccccc43)nc(C3CC3)nc2n(C)c1=O`, “inactive”; for `Cc1ccc(C)c(NC(=O)COc2coc(CN3CCc4ccccc4C3)cc2=O)c1`, “inactive”.

In the case of `Cc1ccc2[nH]c(=O)c(CN(C(=O)c3cccc([N+](=O)[O-])c3)C(C)C)cc2c1`, the result was inactive.

In the case of `O=C(Nc1ccc(S(=O)(=O)N2CCOCC2)cc1)c1ccc(Cl)cc1Cl`, the call was inactive.

On to `COC(=O)c1nn(-c2ccc3c(c2)CCN3C(C)=O)cc1O`, for which the call was inactive. Under `Cc1cc(C)c2[nH]c(=O)c(C(c3nnnn3CC3CCCO3)N3CCC(C)CC3)cc2c1` (stereo not given) stands “inactive”.

Take `N=C(N)SCc1ccccc1Cl`: the molecule was called inactive. For `COc1ccc(C(=O)NCc2nnc(SCC(=O)N3CCC(C)CC3)o2)cc1OC` the value was “inactive”. As for `O=C(Cn1nc2ccccc2n1)N/N=C/c1cc([N+](=O)[O-])ccc1O`, the result was inactive. For `O=C(Oc1ccccc1Cl)c1ccc(-n2cncn2)nc1` the value was “inactive”; for `COc1ccc(S(=O)(=O)N2CCCCCC2)cc1C(=O)OCC(=O)NC(C)(C)C`, “inactive”. For `Nc1ccccc1-c1nc2ccccc2s1`, the call was inactive. For `O=C(N1CCCCC1)N1CCN(S(=O)(=O)c2ccccc2)CC1` the value was “inactive”; for `COc1ccc(S(=O)(=O)N2CCCC2)cc1C(C)C`, “inactive”. For `Cc1nc2sccn2c(=O)c1S(=O)(=O)Nc1ccc(N2CCOCC2)c(Cl)c1` the value was “inactive”; for `COC(=O)c1cccc(NC(=O)CN2CCN(Cc3ccccc3)CC2)c1`, “inactive”; for `CN1CCc2c(sc(/N=C/c3cc(C(C)(C)C)ccc3O)c2C#N)C1`, “inactive”. Under `COc1ccc2[nH]c3c(=O)n(CCCN4CCOCC4)cnc3c2c1` stands “inactive”. Take `CCO/C(C)=C1/SC(=S)NC1=O`: the molecule was called inactive.

As for `c1ccc(OCCSc2nc3ccccc3o2)cc1`, the molecule was called inactive. Under `COc1cc(NC(=O)c2cc(C)nc3ccccc23)cc(OC)c1` stands “inactive”; under `COc1cccc(C(=O)c2c[nH]c(C(=O)NCc3ccco3)c2)c1`, “inactive”. For `COc1ccc(CNC(=O)c2cnc3scc(C)n3c2=O)cc1` the value was “inactive”. For `COc1ccc(Cl)cc1C(=O)NCC(=O)OCc1ccccc1` the value was “inactive”; for `O=C(CCNC(=O)c1ccc(Cl)cc1)Nc1ncccc1O`, “inactive”; for `CCCCOC(=O)CSCC(=O)Nc1cc(C)on1`, “inactive”. For `CCN(CC)S(=O)(=O)c1ccc2c(c1)c(=O)c(C(=O)NCc1ccco1)cn2C`, the call was inactive. Under `CC(=O)N(c1ccc2oc(=O)sc2c1)S(=O)(=O)c1ccc(C(=O)O)cc1` stands “inactive”; under `CCOC(=O)c1cc(S(=O)(=O)N2CCc3ccccc32)cn1C`, “inactive”; under `Fc1ccccc1N1CCN(Cc2cc(-c3ccccc3)on2)CC1`, “inactive”. For `CCc1ccccc1NC(=O)CSc1nnc(-c2ccncc2)o1` the value was “inactive”. For the molecule `COCCNC(=O)C(OC(=O)c1cccs1)c1ccccc1` (stereo not given), the call was inactive.

For `COc1ccc(CCNC(=O)CN(c2ccc(OC)c(OC)c2)S(C)(=O)=O)cc1OC`, the result was inactive. Under `CCC(NC(=S)NCc1ccccc1)C(=O)O` (stereo not given) stands “inactive”; under `CCOCCn1c(SCC(=O)OCc2ccccc2)nc2c1c(=O)[nH]c(=O)n2C`, “inactive”; under `CC(C)c1nc2ccccc2c2nnc(SCC(=O)NCc3ccco3)n12`, “inactive”. For `CC(=O)Nc1ccc(-c2cn3c(n2)SCC3)cc1` the value was “inactive”; for `CC1(C)Cc2nc3[nH]c(=S)n(-c4ccccc4)c(=O)c3cc2CO1`, “inactive”; for `Cc1ccc(S(=O)(=O)c2ccc(Oc3ccccc3)cc2)cc1`, “inactive”.

Take `CC1CCCN(c2ncnc3c2cnn3-c2ccc(Cl)cc2)C1` (stereo not given): the result was inactive. Under `COc1ccc(Cn2nnnc2C(c2cc3cccc(C)c3[nH]c2=O)N2CCN(C)CC2)cc1` (stereo not given) stands “inactive”; under `CC(C)c1ccc(NC(=O)N(CCc2nc3ccccc3[nH]2)C2CCCC2)cc1`, “inactive”; under `CCCS(=O)(=O)N1CCc2cc(OC)c(OC)cc2C1`, “inactive”. Consider `CCC(Sc1nc2cc(OC)c(OC)cc2c(=O)n1CCc1ccc(S(N)(=O)=O)cc1)C(=O)NCCOC` (stereo not given), for which the call was inactive.

For `O=C(N/N=C/c1ccccn1)c1ccc([N+](=O)[O-])cc1`, the result was inactive. Under `CN(C)c1ccc(CNc2ccc3c(c2)ncn3C(C)(C)C)cc1` stands “inactive”; under `COc1cccc(-n2nc(-c3ccnn3-c3cccc(Cl)c3)c(=O)n(C)c2=O)c1`, “inactive”. Take `CCOC(=O)c1cc2sccc2n1CC(=O)Nc1ccc(OC)cc1`: the result was inactive. `Cc1cccc(-c2ocnc2C(=O)N2CCN(C(=O)c3cccs3)CC2)c1`: the molecule was called inactive. Take `CCOC(=O)c1c(C)nc2c(C)cccn12`: the call was inactive. Take `CC(C)(C)C(=O)OCc1nc(-c2ccc3c(c2)OCCO3)cs1`: the molecule was classed as inactive. Under `Cc1nn(C(C)(C)C)c(C)c1/C=N/OC(=O)Nc1ccc(Cl)c(Cl)c1` stands “inactive”. Under `Nc1nc(CSC(=S)N2CCCCC2)nc(Nc2ccccc2)n1` stands “inactive”; under `NS(=O)(=O)c1ccc(NC2=CC(=O)C(=O)c3ccccc32)cc1`, “inactive”. Under `Cn1c(NC(=O)c2ccccc2NC(=O)C(C)(C)C)nc2ccccc21` stands “inactive”.
